The campaign covered roughly 290,000 compounds. About 3,300 (1.1%) were called active. Shown is part of a subset that was picked to be rich in actives. A number with no mark means an inactive call. Cut-off read from the data, not from the text of the source: active = binding response below about 67% or above about 130%; inconclusive = no clear call, values can overlap the other calls; inactive = in between.
Each compound was assayed against Mitogen-activated protein kinase kinase kinase 2 (Homo sapiens) (UniProt Q9Y2U5) (assay: wildtype MEKK2 PB1-MEK5 interaction, increase or decrease – biochemical, multiplex bead flow cytometry, Alexa488-MEK5, primary screen (AID 1531)). Conditions: Alexa488-MEK5 binding to MEKK2 WT, at 10 µM, actives lie on both sides.

Row | SMILES | binding response (% of control)
1 | Cn1c(C(=O)NCCCN2CCCCC2)cc2sccc21 | 138% (active)
2 | CC(C(=O)c1ccc(-c2ccccc2)cc1)[n+]1cccc(Br)c1 (configuration not stated) | 123%
3 | CCCCNC(=O)N(O)C1N(/N=C/c2ccccc2O)C(=S)SC1(C)C (configuration not stated) | 101%
4 | O=C(CN1CCN(c2ccccn2)CC1)NC1CCCCC1 | 104%
5 | Cc1onc(-c2ccccc2Cl)c1C(=O)NCCn1ccc2ccccc21 | 98%
6 | CCOc1nnc(C)c2c(C)n(-c3cccc(Cl)c3)nc12 | 72% [inhibitor] (active)
7 | Cc1cc(=O)[nH]c(SCc2cc(Cl)ccc2OC(F)F)n1 | 106%
8 | Cc1ccc(S(=O)(=O)N2CCN(C(=O)CSc3cc(C)ccc3C)CC2)c(C)c1 | 104%
9 | CCC(C)(C)NC(=O)C1c2ccccc2Oc2ccccc21 | 97%
10 | COCCN1C=C2C(=O)C(C)(OC(=O)C3CCCC3)C(=O)C=C2C=C1c1ccsc1 (configuration not stated) | 164% (active)
11 | CC(C)(C)n1nc(Cc2cccc3ccccc23)c(C#N)c1N | 98%
12 | CN1CCN(CCNC(=O)Nc2ccc([N+](=O)[O-])cc2)CC1 | 105%
13 | C(=N\N1CCN(c2ccccn2)CC1)/C1=C(N2CCOCC2)C(=C/c2ccccc2)/CC1 | 104%
14 | O=C(Nc1nnc(C2CC2)s1)c1cc(Cl)sc1Cl | 102%
15 | O=C(COc1ccc(Cl)cc1)Nc1ccc2c(c1)OCO2 | 100%
16 | CCCCN1C(N)=NC[C@@H]1CC1CCCCC1 | 119%
17 | CC/S(CC1CC1(Cl)Cl)=N\S(=O)(=O)c1ccc(C)cc1 (configuration not stated) | 96%
18 | CN(Cc1ccccc1)C(=O)COc1ccccc1 | 106%
19 | O=c1[nH]cccc1-c1nc2ccccc2n1Cc1ccc(Cl)cc1 | 105%
20 | CCCCOc1ccc(C(=O)NCc2ccncc2)cc1 | 111%
21 | CCCn1c(C)cc(/C=C(\C#N)C(=O)OCC(=O)Nc2cc(OC)c(OC)c(OC)c2)c1C | 106%

Row | SMILES | binding response (% of control)
22 | COc1ccc(CCNC(=O)CCNS(=O)(=O)c2cc(Br)cnc2N)cc1OC | 106%
23 | COc1ccc(N2CCN(CCNC(=O)Nc3cc(Cl)ccc3Cl)CC2)cc1 | 113%
24 | Oc1c(C=Nc2cccc3nsnc23)ccc2ccccc12 | 31% [inhibitor] (active)
25 | Nc1nc(Nc2ccccc2F)nc(NC2CCCCC2)c1[N+](=O)[O-] | 98%
26 | CCN1/C(=C/c2ccc3ccc(C)cc3[n+]2CC)Sc2ccccc21 | 74%
27 | CCOc1ccc(C(=O)COC(=O)c2ccc(-n3cnnn3)cc2)cc1 | 99%
28 | COc1ccc(CCn2c(NCCCN3CCOCC3)nc3c2c(=O)[nH]c(=O)n3C)cc1 | 103%
29 | CSc1nnc(NC(=O)c2nc(S(=O)(=O)Cc3ccc(C)cc3)ncc2Cl)s1 | 101%
30 | FC(F)(F)c1cccc(N/N=C/c2ccccc2)c1 | 143% (active)
31 | Cc1cccc(CCNC(=O)Cn2ncc3c([nH]c4ccc(C)cc43)c2=O)c1 | 96%
32 | CCc1ccc(NC(=O)Cn2nnc(C(=O)NCc3ccc(OC)cc3)c2N)cc1 | 104%
33 | O=C(OCc1cc(Cl)ccc1OC(F)F)c1cccnc1 | 281% (active)
34 | CSc1ccc(/C=N/N2CCN(Cc3ccccc3Cl)CC2)cc1 | 99%
35 | Clc1ccccc1-c1cc(COc2ccc3ccccc3c2)no1 | -1% (active)
36 | NC(N)=Nc1nc(-c2ccccc2)c2cc(Cl)ccc2n1 | 150% (active)
37 | CCCOc1ccc(C(=O)NCCc2ccccc2)cc1 | 94%
38 | Cc1ccc(N2C(=O)CC(N3CCSCC3)C2=O)c(C)c1 (configuration not stated) | 62% [inhibitor] (active)
39 | Cc1c(C)c(C)c(S(=O)(=O)N2CCC3(CC2)OCCO3)c(C)c1C | 108%
40 | Cc1ccc(NC(=S)N(CCN2CCCCC2)Cc2ccco2)cc1C | 97%
41 | COC(=O)C1=C[C@@H](C(=O)OC)[C@@H]2C3=C(C(=O)[C@]2(C)NC(=O)c2ccccc2)[C@H](C)n2c(=O)n(C)c(=O)n2[C@@H]3C1 | 102%
42 | CN(CC1CCCO1)S(=O)(=O)c1ccc(C(=O)Nc2ccc(F)cc2)cc1 (configuration not stated) | 98%

Row | SMILES | binding response (% of control)
43 | O=C(NCC1CCN(Cc2ccccc2Cl)CC1)Nc1cccc(Cl)c1 | 110%
44 | Cn1c(C(=O)N2CCCC(C(=O)NCc3ccccc3)C2)cc2sccc21 (configuration not stated) | 102%
45 | CC(C)C[C@H](NC(=O)C1CCC(CNC(=O)[C@@H]2CCCN2C(=O)OC(C)(C)C)CC1)C(=O)O (some centres not stated) | 103%
46 | CCCCCCCCCCCCN1[C@@H](CC(C)=O)c2cc(F)cc(F)c2S1(=O)=O | 103%
47 | O=C(NCCN1CCOCC1)c1ccc(/C=C2\Sc3ccccc3N(Cc3ccc(F)cc3)C2=O)cc1 | 128%
48 | S=C(Nc1cccnc1)Nc1ccccn1 | 99%
49 | CCOc1cc(/C=C/c2nc3ccccc3c(=O)[nH]2)cc(Br)c1OC | 98%
50 | CC1(C)C2CC[C@]3(C)C(CC=C4[C@@H]5C[C@@](C)(CO)CC[C@]5(C(=O)O)CC[C@]43C)[C@@]2(C)CC[C@@H]1O (some centres not stated) | 105%
51 | COc1ccccc1NC(=S)N1CCN(C(c2ccccc2)c2ccccc2)CC1 | 98%
52 | CCN(CC(=O)NCC(=O)Nc1cccc(C)c1C)Cc1ccccc1 | 103%
53 | O=C1CCNCCN1[C@H](CO)Cc1ccccc1 | 110%
54 | CCC1CCCCN1CCCNC(=O)c1cc2c(Cl)nc3ccccc3c2s1 (configuration not stated) | 173% (active)
55 | CCCCCc1c(C)nc(N2CCN(Cc3ccc4c(c3)OCO4)CC2)[nH]c1=O | 97%
56 | C#CCOCCOCCOCCNc1nc(N2CCN(C(=O)[C@H](CCC(=O)O)n3cc(C(N)CO)nn3)CC2)nc(N2CCN(C(=O)[C@H](CCCCN)n3cc(C(N)CC(C)C)nn3)CC2)n1 (some centres not stated) | 69%
57 | CCCC1=Nc2cc(C(=O)NCc3ccco3)ccc2Sc2ccccc21 | 98%
58 | CCOc1ccccc1N1C(=O)CC(Sc2nccc(C)n2)C1=O (configuration not stated) | 105%
59 | CN1CCN(CCCNC(=O)c2ccc(/C=C3\Oc4ccccc4N(Cc4ccc(Cl)cc4)C3=O)cc2)CC1 | 171% (active)
60 | CCOC(=O)Nc1ccc2c(c1)N(C(=O)CCCl)c1ccccc1[S@]2=O | 107%
61 | NC(N)=N/N=C/c1ccc(OCc2ccc(Cl)cc2Cl)cc1 | 213% (active)
62 | O=C(Nc1cccc(Br)c1)c1ccc2snnc2c1 | 97%
63 | O=C(CNC(=O)OCc1ccccc1)NC1CCCCNC1=O (configuration not stated) | 100%

Row | SMILES | binding response (% of control)
64 | COc1ccc(S(=O)(=O)N2CCC(C(=O)NCCC(=O)NCc3cccc(OC)c3)CC2)cc1 | 104%
65 | Cc1cc(/C=C2/C(=N)N3C(=NC2=O)SN=C3S(C)(=O)=O)c(C)n1-c1ccccc1 | -2% (active)
66 | COc1ccc(N=C2SC(C(=O)Nc3ccc(F)cc3)CC(=O)N2C)cc1 (configuration not stated) | 97%
67 | CS(=O)(=O)N1CCN(C(=O)CSc2ccccc2)CC1 | 101%
68 | CCCOc1ccc(C(=O)C(CCC(CNCC)C(=O)c2ccc(OCCC)cc2)CNCC)cc1 (configuration not stated) | 188% (active)
69 | O=C(NCCNc1ccccc1[N+](=O)[O-])c1ccccc1F | 105%
70 | CN1CCN(c2ccc(S(=O)(=O)N3CCCCC3)cc2NC(=O)Cc2ccccc2F)CC1 | 106%
71 | CCOC(=O)c1c(-c2cccc(C)c2)csc1NC(=O)c1c(-c2ccccc2)noc1C | 84%
72 | CC(=O)Nc1ccc(NC(=O)CS(=O)(=O)c2cn(CC(=O)N3CCCCC3)c3ccccc23)cc1 | 99%
73 | COc1cccc(Nc2ncccc2C(=O)O)c1 | 4% [inhibitor] (active)
74 | C#CCOCCOCCOCCNc1nc(N2CCN(C(=O)[C@H](CCC(=O)O)n3cc(C(N)CO)nn3)CC2)nc(N2CCN(C(=O)[C@H](Cc3ccc(O)cc3)n3cc(C(N)[C@H](C)CC)nn3)CC2)n1 (some centres not stated) | 108%
75 | O=C1/C(=C\c2ccsc2)NC(=S)N1c1ccccc1 | 87%
76 | COc1cccc(CC2(CO)CCN(Cc3cnc(-c4cccc(C)c4)nc3)CC2)c1 | 98%
77 | O=C(Nc1ccccc1)c1ccc2c(c1)OCCCO2 | 105%
78 | Cc1noc(C)c1S(=O)(=O)N(C)Cc1ccccc1 | 5% [inhibitor] (active)
79 | O=C(Cn1cnc2ccccc21)Nc1ccccc1-c1ccccc1 | 115%
80 | CCOC(=O)c1ccc2[nH]c3c(c2c1)CCCC3NC=O (configuration not stated) | 97%
81 | CS(=O)(=O)N(CC(=O)N1CCN(Cc2ccccc2)CC1)c1ccc2c(c1)OCCO2 | 103%
82 | CCn1cc(C(=O)NCC(=O)NC(C)(C)CO)c(=O)c2cc3c(cc21)OCO3 | 101%
